In PubChem BioAssay (NCI):
About 79,000 compounds went through this panel and 15% of them were active in at least one assay; those are over-represented in the sample as a whole. Values without a mark were called inactive. Activity calls are given as the source filed them. Cut-off read from the data, not from the text of the source: active = growth inhibition above about 70%; inactive = the rest.

Legend:
[1] = NCI Yeast Anticancer Drug Screen. Data for the rad52 strain (AID 147);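 note: 0% = growth of vehicle-treated control cultures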; settings: S. cerevisiae rad52 mutant growth inhibition, hits give high values
How it was run: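 Measured: yeast growth inhibition. System: strain with a defined DNA damage repair alteration. Reference: vehicle-treated control cultures.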

[2] = NCI Yeast Anticancer Drug Screen. Data for the wt1 strain (AID 149);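 note: 0% = growth of vehicle-treated wt1 cultures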; settings: S. cerevisiae wt1 strain (SPY 50644) growth inhibition, hits give high values
How it was run: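 Yeast wt1 strain exposed to compounds; growth inhibition measured relative to vehicle-treated controls.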

[3] = NCI Yeast Anticancer Drug Screen. Data for the rad50EPP+ strain (AID 151);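 note: 0% = growth of vehicle-treated control cultures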; settings: S. cerevisiae rad50 mutant strain, hits give high values
How it was run: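 One strain with a rad50 alteration (rad50EPP+) was compound-treated, its growth then compared to that of vehicle controls.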

[4] = NCI Yeast Anticancer Drug Screen. Data for the mgt1 strain (AID 153); settings: S. cerevisiae mgt1 mutant growth inhibition, hits give high values
How it was run: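 After exposure of the mgt1 yeast mutant to compound, growth was measured and reported as inhibition compared with vehicle controls.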

[5] = NCI Yeast Anticancer Drug Screen. Data for the rad50 strain (AID 155);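 note: 0% = growth of vehicle-only cultures of the same strain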; settings: S. cerevisiae rad50 strain growth inhibition, hits give high values
How it was run: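 Yeast carrying a defined DNA repair defect were exposed to test compounds, and growth was compared with vehicle-treated controls to give percent inhibition.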

[6] = NCI Yeast Anticancer Drug Screen. Data for the mec2-1 strain (AID 157); settings: S. cerevisiae mec2-1 strain, hits give high values
How it was run: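 Test agents were screened against the mec2-1 yeast strain, with defined DNA repair or cell cycle alteration. Growth was scored as inhibition against vehicle-only controls.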

[7] = NCI Yeast Anticancer Drug Screen. Data for the sgs1 mgt1 strain (AID 161);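 note: 0% = growth of cultures given vehicle only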; settings: S. cerevisiae sgs1 mgt1 strain, hits give high values
How it was run: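 Inhibition of yeast growth, normalised to vehicle-treated controls, is reported for a strain bearing genetic alterations in DNA damage repair.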

[8] = NCI Yeast Anticancer Drug Screen. Data for the CLN2oe strain (AID 163);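 note: 0% = growth of vehicle-only control cultures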; settings: S. cerevisiae CLN2oe strain, hits give high values
How it was run: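 Here, growth inhibition in a cell-cycle-altered yeast strain after compound exposure was quantified against vehicle control growth.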

[9] = NCI Yeast Anticancer Drug Screen. Data for the cln2 rad14 strain (AID 165);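 note: 0% = growth equal to vehicle treated cultures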; settings: S. cerevisiae cln2 rad14 strain, hits give high values
How it was run: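 Growth of compound-exposed yeast (cln2 rad14 genotype) measured and expressed as inhibition relative to vehicle.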

[10] = NCI Yeast Anticancer Drug Screen. Data for the bub3 strain (AID 167); settings: S. cerevisiae bub3 mutant strain, hits give high values
How it was run: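 Compounds were applied to a genetically altered yeast strain carrying a cell-cycle control defect. Growth inhibition was scored against vehicle-treated controls.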

[11] = NCI Yeast Anticancer Drug Screen. Data for the wt2 strain (AID 169);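 note: 0% = growth of vehicle-treated yeast cultures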; settings: S. cerevisiae wt2 strain growth inhibition, hits give high values
How it was run: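 Genetically defined yeast strains from a DNA-repair/cell-cycle panel were used. Compound-exposed yeast growth was measured, and the inhibition was calculated relative to vehicle treatment.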

[12] = NCI Yeast Anticancer Drug Screen. Data for the mlh1 strain (AID 171);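 note: 0% = growth of vehicle-treated control cultures of the same strain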; settings: S. cerevisiae mlh1 strain growth inhibition, hits give high values
How it was run: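 Here the genetically defined yeast mutant is grown with each compound, and the extent to which its growth falls below that of vehicle-exposed cells is reported.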

[13] = NCI Yeast Anticancer Drug Screen. Data for the sgs1 strain (AID 173);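 note: 0% = growth of vehicle-only control cultures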; settings: S. cerevisiae sgs1 mutant, hits give high values
How it was run: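 Relative growth inhibition, referenced to vehicle, was determined in a yeast strain with a defined alteration affecting DNA damage repair or cell cycle control after compound exposure.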

[14] = NCI Yeast Anticancer Drug Screen. Data for the mlh1 rad18 strain (AID 175); settings: S. cerevisiae mlh1 rad18 strain growth inhibition, hits give high values
How it was run: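 In this whole-cell yeast screen, a strain with altered DNA damage repair is challenged with compound, and its growth is measured against matched vehicle-treated controls.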

[15] = NCI Yeast Anticancer Drug Screen. Data for the rad18 strain (AID 177); settings: S. cerevisiae rad18 mutant growth inhibition, hits give high values
How it was run: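 Screen uses a yeast strain with a defined lesion in DNA damage repair; compound effect is read as loss of growth compared to untreated vehicle cultures.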

[16] = at 5.0 µM (retest, dose inferred, filed as 0.5)
[17] = at 50.0 µM (retest, dose inferred, filed as 5.0)

What does the source list for `OC1CCCc2c1cc1ccc3cccc4ccc2c1c34` (stereo not drawn)?
growth inhibition ([1]; at 1.2 µM): -7%; growth inhibition ([1]; at 3.7 µM): -2%; growth inhibition ([1]; at 11.0 µM): 98% (active); growth inhibition ([1]; at 33.0 µM): 96% (active); growth inhibition ([1]; at 100.0 µM): 91% (active); growth inhibition ([2]; at 1.2 µM): -2%; growth inhibition ([2]; at 3.7 µM): -10%; growth inhibition ([2]; at 11.0 µM): 99% (active); growth inhibition ([2]; at 33.0 µM): 98% (active); growth inhibition ([2]; at 100.0 µM): 92% (active); growth inhibition ([3]; at 1.2 µM): 0%; growth inhibition ([3]; at 3.7 µM): 37%; growth inhibition ([3]; at 11.0 µM): 46%; growth inhibition ([3]; at 33.0 µM): 57%; growth inhibition ([3]; at 100.0 µM): 62%; growth inhibition ([4]; at 1.2 µM): -4%; growth inhibition ([4]; at 3.7 µM): -8%; growth inhibition ([4]; at 11.0 µM): 99% (active); growth inhibition ([4]; at 33.0 µM): 98% (active); growth inhibition ([4]; at 100.0 µM): 90% (active); growth inhibition ([5]; at 1.2 µM): -17%; growth inhibition ([5]; at 3.7 µM): -14%; growth inhibition [5, 16]: 30%; growth inhibition ([5]; at 11.0 µM): 98% (active); growth inhibition ([5]; at 33.0 µM): 95% (active); growth inhibition [5, 17]: 92% (active); growth inhibition ([5]; at 50.0 µM): 95.6% (active); growth inhibition ([5]; at 100.0 µM): 88% (active); growth inhibition ([6]; at 1.2 µM): -5%; growth inhibition ([6]; at 3.7 µM): -5%; growth inhibition [6, 16]: 12%; growth inhibition ([6]; at 11.0 µM): 99% (active); growth inhibition ([6]; at 33.0 µM): 96% (active); growth inhibition [6, 17]: 93% (active); growth inhibition ([6]; at 50.0 µM): 94.1% (active); growth inhibition ([6]; at 100.0 µM): 88% (active); growth inhibition [7, 16]: 29%; growth inhibition [7, 17]: 94% (active); growth inhibition ([7]; at 50.0 µM): 97.4% (active); growth inhibition ([8]; at 1.2 µM): -9%; growth inhibition ([8]; at 3.7 µM): -14%; growth inhibition ([8]; at 11.0 µM): 99% (active); growth inhibition ([8]; at 33.0 µM): 97% (active); growth inhibition ([8]; at 100.0 µM): 91% (active); growth inhibition [9, 16]: -4%; growth inhibition [9, 17]: 94% (active); growth inhibition ([9]; at 50.0 µM): 94% (active); growth inhibition ([10]; at 1.2 µM): -11%; growth inhibition ([10]; at 3.7 µM): -3%; growth inhibition [10, 16]: 4%; growth inhibition ([10]; at 11.0 µM): 98% (active); growth inhibition ([10]; at 33.0 µM): 97% (active); growth inhibition [10, 17]: 92% (active); growth inhibition ([10]; at 50.0 µM): 95.5% (active); growth inhibition ([10]; at 100.0 µM): 89% (active); growth inhibition ([11]; at 1.2 µM): -1%; growth inhibition ([11]; at 3.7 µM): 10%; growth inhibition ([11]; at 11.0 µM): 100% (active); growth inhibition ([11]; at 33.0 µM): 98% (active); growth inhibition ([11]; at 100.0 µM): 94% (active); growth inhibition ([12]; at 1.2 µM): -16%; growth inhibition ([12]; at 3.7 µM): -10%; growth inhibition ([12]; at 11.0 µM): 98% (active); growth inhibition ([12]; at 33.0 µM): 97% (active); growth inhibition ([12]; at 100.0 µM): 90% (active); growth inhibition ([13]; at 1.2 µM): -8%; growth inhibition ([13]; at 3.7 µM): -3%; growth inhibition ([13]; at 11.0 µM): 99% (active); growth inhibition ([13]; at 33.0 µM): 97% (active); growth inhibition ([13]; at 100.0 µM): 90% (active); growth inhibition [14, 16]: 52%; growth inhibition [14, 17]: 93% (active); growth inhibition ([14]; at 50.0 µM): 94.8% (active); growth inhibition ([15]; at 1.2 µM): -11%; growth inhibition ([15]; at 3.7 µM): -3%; growth inhibition ([15]; at 11.0 µM): 99% (active); growth inhibition ([15]; at 33.0 µM): 98% (active); growth inhibition ([15]; at 100.0 µM): 92% (active)

Which results are given for `CC1OCC2OC(C)OC(C3C4=C(CC(C)(C)CC4=O)OC4=C3C(=O)CC(C)(C)C4)C2O1` (stereo not drawn)?
growth inhibition ([1]; at 1.2 µM): 0%; growth inhibition ([1]; at 3.7 µM): 4%; growth inhibition ([1]; at 11.0 µM): 17%; growth inhibition ([1]; at 33.0 µM): 38%; growth inhibition ([1]; at 100.0 µM): 56%; growth inhibition ([2]; at 1.2 µM): -2%; growth inhibition ([2]; at 3.7 µM): 2%; growth inhibition ([2]; at 11.0 µM): 6%; growth inhibition ([2]; at 33.0 µM): 24%; growth inhibition ([2]; at 100.0 µM): 45%; growth inhibition ([3]; at 1.2 µM): -3%; growth inhibition ([3]; at 3.7 µM): -5%; growth inhibition ([3]; at 11.0 µM): -4%; growth inhibition ([3]; at 33.0 µM): -1%; growth inhibition ([3]; at 100.0 µM): 1%; growth inhibition ([4]; at 1.2 µM): -1%; growth inhibition ([4]; at 3.7 µM): 2%; growth inhibition ([4]; at 11.0 µM): 2%; growth inhibition ([4]; at 33.0 µM): 2%; growth inhibition ([4]; at 100.0 µM): 21%; growth inhibition ([5]; at 1.2 µM): 7%; growth inhibition ([5]; at 3.7 µM): -32%; growth inhibition [5, 16]: 10%; growth inhibition ([5]; at 11.0 µM): 49%; growth inhibition ([5]; at 33.0 µM): 61%; growth inhibition [5, 17]: 57%; growth inhibition ([5]; at 50.0 µM): 82.2% (active); growth inhibition ([5]; at 100.0 µM): 80% (active); growth inhibition ([6]; at 1.2 µM): 0%; growth inhibition ([6]; at 3.7 µM): 3%; growth inhibition [6, 16]: 7%; growth inhibition ([6]; at 11.0 µM): 12%; growth inhibition ([6]; at 33.0 µM): 28%; growth inhibition [6, 17]: -18%; growth inhibition ([6]; at 50.0 µM): 27.4%; growth inhibition ([6]; at 100.0 µM): 46%; growth inhibition [7, 16]: 5%; growth inhibition [7, 17]: 37%; growth inhibition ([7]; at 50.0 µM): 40.7%; growth inhibition ([8]; at 1.2 µM): -2%; growth inhibition ([8]; at 3.7 µM): -4%; growth inhibition ([8]; at 11.0 µM): -2%; growth inhibition ([8]; at 33.0 µM): -2%; growth inhibition ([8]; at 100.0 µM): -3%; growth inhibition [9, 16]: 5%; growth inhibition [9, 17]: 15%; growth inhibition ([9]; at 50.0 µM): 3.55%; growth inhibition ([10]; at 1.2 µM): 1%; growth inhibition ([10]; at 3.7 µM): 2%; growth inhibition [10, 16]: -46%; growth inhibition ([10]; at 11.0 µM): 7%; growth inhibition ([10]; at 33.0 µM): 29%; growth inhibition [10, 17]: 32%; growth inhibition ([10]; at 50.0 µM): 57.8%; growth inhibition ([10]; at 100.0 µM): 66%; growth inhibition ([11]; at 1.2 µM): -1%; growth inhibition ([11]; at 3.7 µM): 9%; growth inhibition ([11]; at 11.0 µM): 1%; growth inhibition ([11]; at 33.0 µM): 4%; growth inhibition ([11]; at 100.0 µM): 23%
